Among the test systems are NCI-H23 lung; NCI-H226 lung; NCI-H322M lung; HOP-62 NSCLC; NCI-H460 lung; HOP-92 NSCLC; A549/ATCC NSCLC; 786-0 renal; COLO 205 colon; DU-145 prostate; K-562 leukemia; MALME-3M melanoma; MDA-MB-231 breast; RXF 393 renal; SF-268 CNS; SF-295 CNS; SF-539 CNS; UACC-257 melanoma; M14 melanoma.
Experiment in all cases: NCI-60 one-dose screen, 48 h (100 = growth as untreated, 0 = no growth, -100 = all killed)
Common to all, as to conditions: 10 µM unless noted

About 83,000 compounds went through this panel and 20% of them were active in at least one assay; those are over-represented in the sample as a whole.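 In brief: 96-well plates, 48 h treatment, single concentration, percent growth endpoint.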 Values without a mark were called inactive. Active and inactive are the calls of the source. The calls were made as follows: active = growth percent below 10; inactive = the rest.

For the molecule `Cn1cc(NC(=O)Nc2cc(C(=O)O)n(C)c2)cc1C(=O)O`, the growth in the assay with NCI-H23 lung was 109%; in the assay on NCI-H226 lung it was 82.1%; with NCI-H322M lung, 100%; in the assay on HOP-62 NSCLC, 94.3%; in the assay on NCI-H460 lung, 120%; with HOP-92 NSCLC, 119%. Also, the growth was 102% in the assay on A549/ATCC NSCLC; 109% in the assay with 786-0 renal; 113% with COLO 205 colon; 121% in the assay with DU-145 prostate; 83.1% in the assay with K-562 leukemia; 89.1% in the assay with MALME-3M melanoma. The growth was 98.3% with MDA-MB-231 breast; 9.73% (active) in the assay on RXF 393 renal; 122% in the assay with SF-268 CNS; 99.4% in the assay on SF-295 CNS; 103% with SF-539 CNS; 106% with UACC-257 melanoma. Besides, in the assay on M14 melanoma, the growth is 108%.

On to `COc1cc(Cl)cc(-c2nn(-c3cccc(NC(=O)c4cc(C(F)(F)F)cc(C(F)(F)F)c4)c3)cc2-c2ccncc2)c1`, for which the growth is 72.1% with NCI-H23 lung; 76% in the assay on NCI-H226 lung; 80.3% with NCI-H322M lung; 103% in the assay on HOP-62 NSCLC; 40.9% with NCI-H460 lung; 46.8% in the assay with HOP-92 NSCLC. The growth is 43.5% with A549/ATCC NSCLC; 80.2% in the assay with 786-0 renal; 88.7% in the assay on COLO 205 colon; 78.2% in the assay with DU-145 prostate; 38% in the assay with K-562 leukemia; 104% in the assay on MALME-3M melanoma. The growth in the assay on MDA-MB-231 breast was 56.7%; with RXF 393 renal, 67.7%; in the assay with SF-268 CNS, 89.2%; in the assay on SF-295 CNS it was 42.1%; in the assay with SF-539 CNS, 80%; in the assay with UACC-257 melanoma, 79.3%. Further, the growth in the assay with M14 melanoma is 67.3%.

With `C(#Cc1ccccc1C#Cc1ccccn1)c1ccc(OCCCCCCOc2ccc(C#Cc3ccccc3C#Cc3ccccn3)cc2)cc1`, the growth in the assay on NCI-H23 lung is 57.3%; in the assay with NCI-H226 lung, 67.3%; in the assay with NCI-H322M lung, 67.8%; with HOP-62 NSCLC it was 38.2%; in the assay with NCI-H460 lung it was 19.9%; in the assay with HOP-92 NSCLC, 9.48% (active). Further, the growth was 25.3% with A549/ATCC NSCLC; 29.3% with 786-0 renal; 120% in the assay on COLO 205 colon; 76.2% in the assay on DU-145 prostate; 31.6% in the assay with K-562 leukemia; 99.6% in the assay on MALME-3M melanoma. The growth in the assay with MDA-MB-231 breast is 35.3%; in the assay with RXF 393 renal, 45.6%; in the assay on SF-268 CNS it was 88.9%; in the assay on SF-295 CNS it was -3.2% (active); with SF-539 CNS, 25.4%; in the assay with UACC-257 melanoma it was 34.2%. Further, the growth in the assay with M14 melanoma was 23.4%.

With `c1ccc2nc(Cn3c[n+](Cc4ccc5ccccc5n4)c4ccccc43)ccc2c1`, the growth in the assay with NCI-H23 lung is 32%; in the assay with NCI-H226 lung, 37.1%; in the assay with NCI-H322M lung, 78.1%; in the assay with HOP-62 NSCLC, 53.8%; in the assay on NCI-H460 lung it was 32.4%; with HOP-92 NSCLC it was -8.16% (active). Further, the growth with A549/ATCC NSCLC was 54%; in the assay on 786-0 renal it was 66.7%; with COLO 205 colon, 6.96% (active); in the assay with DU-145 prostate it was 60.8%; in the assay with K-562 leukemia, 17.8%; in the assay on MALME-3M melanoma, 20.3%. Moreover, the growth was 26.4% in the assay with MDA-MB-231 breast; 44.1% in the assay with RXF 393 renal; 54.9% in the assay with SF-268 CNS; 55.5% in the assay with SF-295 CNS; 41.5% with SF-539 CNS; -9.49% (active) with UACC-257 melanoma. The growth in the assay with M14 melanoma is 21.7%.

With `CCOC(=O)c1sc(NC(=O)COc2cccc(/C=C3\Cc4ccc(Cl)cc4C3=O)c2)nc1C`, the growth in the assay with NCI-H23 lung was 93.1%; with NCI-H226 lung, 95.4%; in the assay with NCI-H322M lung, 130%; in the assay with HOP-62 NSCLC it was 107%; in the assay on NCI-H460 lung, 103%; in the assay with HOP-92 NSCLC, 96.7%. Moreover, the growth in the assay with A549/ATCC NSCLC was 107%; in the assay on 786-0 renal it was 99.5%; in the assay with COLO 205 colon, 116%; in the assay on DU-145 prostate it was 117%; in the assay with K-562 leukemia it was 89.9%; in the assay with MALME-3M melanoma, 138%. Further, the growth with MDA-MB-231 breast is 81.1%; in the assay on RXF 393 renal, 131%; with SF-268 CNS, 116%; in the assay with SF-295 CNS, 125%; with SF-539 CNS, 107%; in the assay on UACC-257 melanoma, 110%. Moreover, in the assay on M14 melanoma, the growth is 110%.

Turning to `O=C(O)C1C(c2ccccc2)c2ccccc2C(O)C1CO` (configuration not stated), the growth was 106% in the assay on NCI-H23 lung; 105% in the assay with NCI-H226 lung; 112% in the assay on NCI-H322M lung; 107% with HOP-62 NSCLC; 111% in the assay with NCI-H460 lung; 89.1% in the assay on HOP-92 NSCLC. Also, the growth is 111% in the assay with A549/ATCC NSCLC; 107% with 786-0 renal; 99.7% in the assay with COLO 205 colon; 136% in the assay on DU-145 prostate; 111% in the assay with K-562 leukemia; 146% in the assay with MALME-3M melanoma. The growth is 94.9% in the assay on MDA-MB-231 breast; 123% in the assay on RXF 393 renal; 116% in the assay on SF-268 CNS; 120% with SF-295 CNS; 99.7% with SF-539 CNS; 98.9% with UACC-257 melanoma. The growth with M14 melanoma was 99.5%.

`COc1cnc2c(c1)C(=O)c1c-2n(CCCN2CCOCC2)c(=O)c2cc(F)ccc12`: the growth is -15% (active) in the assay with NCI-H23 lung; -64.5% (active) in the assay with NCI-H226 lung; 8.18% (active) in the assay with NCI-H322M lung; -23% (active) in the assay on HOP-62 NSCLC; -32.9% (active) in the assay with NCI-H460 lung; -13.5% (active) in the assay on HOP-92 NSCLC. Also, the growth is -29.2% (active) in the assay with A549/ATCC NSCLC; -60.1% (active) in the assay on 786-0 renal; -8.99% (active) in the assay on COLO 205 colon; 3.8% (active) with DU-145 prostate; 12.4% with K-562 leukemia; -31.8% (active) in the assay on MALME-3M melanoma. The growth is 40.6% with MDA-MB-231 breast; -30.1% (active) with RXF 393 renal; 3.55% (active) with SF-268 CNS; -21.1% (active) in the assay with SF-295 CNS; -61.4% (active) in the assay with SF-539 CNS; -10.6% (active) in the assay with UACC-257 melanoma. In addition, the growth with M14 melanoma is 0.95% (active).

In the case of `NC(=O)NC1(C(=O)O)CCCC1`, the growth is 105% in the assay on NCI-H23 lung; 111% in the assay with NCI-H226 lung; 115% in the assay on NCI-H322M lung; 110% in the assay on HOP-62 NSCLC; 112% in the assay on NCI-H460 lung; 121% in the assay with HOP-92 NSCLC. Further, the growth is 101% with A549/ATCC NSCLC; 107% in the assay with 786-0 renal; 107% in the assay with COLO 205 colon; 118% in the assay on DU-145 prostate; 99.9% with K-562 leukemia; 114% with MALME-3M melanoma. Further, the growth is 109% with MDA-MB-231 breast; 125% in the assay on RXF 393 renal; 106% with SF-268 CNS; 116% in the assay on SF-295 CNS; 102% in the assay with SF-539 CNS; 101% in the assay on UACC-257 melanoma. Moreover, the growth with M14 melanoma is 113%.

Source of the values: PubChem BioAssay (NCI).
